In PubChem BioAssay AID1445 (SRMLSC, 2008):
Out of some 220,000 compounds screened, about 910 (0.41%) were called active.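 Rule for the calls: active = primary inhibition above the hit cutoff, then over 50% inhibition at one or more dose response concentrations (cut at about 23% in these data, passing the limit was not always enough); inconclusive = conflicting primary data, or primary hits not chosen for dose response; inactive = low primary inhibition, or under 50% at every dose.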 For the sample, actives were picked, then their nearest neighbours and some compounds at random. Measured potencies and affinities stand elsewhere.

What follows are molecules tested against Aminopeptidase N (Plasmodium falciparum (isolate 3D7)) (UniProt O96935) (assay: P. falciparum M1AAP inhibitors, biochemical, fluorogenic H-Leu-NHMec substrate, 1536-well (AID 1445;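 note: plate controls were DMSO full reaction for no effect and no enzyme background for full effect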)). Conditions: recombinant M1AAP, H-Leu-NHMec fluorogenic kinetic assay; at 30 µM, stronger effect = higher value unless noted.
Sequence of Aminopeptidase N (Plasmodium falciparum (isolate 3D7)) (O96935 whole entry, looked up): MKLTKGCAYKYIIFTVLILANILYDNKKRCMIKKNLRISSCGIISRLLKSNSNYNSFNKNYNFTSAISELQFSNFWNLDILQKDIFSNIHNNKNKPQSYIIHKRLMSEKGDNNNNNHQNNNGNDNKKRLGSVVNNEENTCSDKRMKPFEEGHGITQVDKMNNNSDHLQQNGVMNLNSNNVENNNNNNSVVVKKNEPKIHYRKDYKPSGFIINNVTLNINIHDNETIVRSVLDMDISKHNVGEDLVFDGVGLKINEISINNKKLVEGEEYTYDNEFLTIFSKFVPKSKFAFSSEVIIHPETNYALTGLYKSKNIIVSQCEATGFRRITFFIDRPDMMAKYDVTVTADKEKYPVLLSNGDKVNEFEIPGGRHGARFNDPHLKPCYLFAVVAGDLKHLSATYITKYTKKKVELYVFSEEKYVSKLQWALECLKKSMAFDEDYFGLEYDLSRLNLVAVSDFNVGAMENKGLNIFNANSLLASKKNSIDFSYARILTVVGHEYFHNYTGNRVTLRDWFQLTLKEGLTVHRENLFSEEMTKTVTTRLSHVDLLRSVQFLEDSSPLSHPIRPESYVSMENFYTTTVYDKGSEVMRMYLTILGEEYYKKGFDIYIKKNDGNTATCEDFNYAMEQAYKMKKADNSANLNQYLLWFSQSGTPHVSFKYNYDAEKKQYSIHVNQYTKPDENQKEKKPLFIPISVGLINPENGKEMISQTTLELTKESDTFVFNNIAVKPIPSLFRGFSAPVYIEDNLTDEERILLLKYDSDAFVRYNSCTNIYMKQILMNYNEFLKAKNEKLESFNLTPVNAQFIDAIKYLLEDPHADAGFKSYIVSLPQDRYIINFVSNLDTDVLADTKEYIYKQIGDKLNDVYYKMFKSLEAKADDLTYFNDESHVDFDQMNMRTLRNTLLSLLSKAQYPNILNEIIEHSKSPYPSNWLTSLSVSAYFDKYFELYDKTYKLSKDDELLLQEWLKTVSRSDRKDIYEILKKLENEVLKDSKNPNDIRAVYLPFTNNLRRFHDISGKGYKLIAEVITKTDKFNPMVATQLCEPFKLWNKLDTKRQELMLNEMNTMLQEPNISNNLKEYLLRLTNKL
With `CCNc1nc(SC(C)C(=O)Nc2ccccc2)nc(N(C)C)n1` (stereo unspecified) the inhibition was 0.28% (inactive). `COc1ccc(-c2nc3n(n2)C(c2ccccc2Cl)C(C(N)=O)=C(C)N3)cc1` (stereo unspecified) was tested, and the inhibition was 9.41% (inactive). With `COc1ccccc1/C=C/C(=O)NCC(=O)N/N=C/c1cc(Br)ccc1OC` the inhibition was 22.4% (inactive). For `O=C(NCc1cccs1)C1CCCN1S(=O)(=O)c1ccccc1F` (stereo unspecified), the inhibition was 2.94% (inactive). For `C[N+]1(CC(=O)OC2CCCCCCCCCCC2)CCCC1`, the inhibition was 32.9% (inactive). In the case of `O=C(CCN1C(=O)/C(=C/c2ccc(F)cc2)SC1=S)NNC(=O)c1ccncc1`, the inhibition is reported as -9.67% (inactive). With `Cc1nc2sc(C(c3ccc(C(C)C)cc3)N3CCN(CCO)CC3)c(O)n2n1` (stereo unspecified) the inhibition was 1.32% (inactive). `CC(C)c1ccc(N2C=Nc3ccc(C(C)C)cc3C2)cc1` was tested, and the inhibition was 0.82% (inactive). In the case of `Cn1c(=O)c(C(=O)COc2ccc(F)cc2Cl)c(N)n(Cc2ccccc2)c1=O`, the inhibition is reported as 6.9% (inactive). `CCS(=O)(=O)N1CCC(C(=O)NCc2cccc(OC)c2)CC1` was tested, and the inhibition was -2.58% (inactive). `O=C1c2cc(S(=O)(=O)NCCO)ccc2-c2ccc(S(=O)(=O)NCCO)cc21` was tested, and the inhibition was 2.13% (inactive). `CCOC(=O)c1[nH]cnc1C(=O)Nc1ccc(C)cc1` was tested, and the inhibition was 2.53% (inactive). In the case of `Cc1csc(Nc2ccccc2)[n+]1C`, the inhibition is reported as -12.3% (inactive). In the case of `Cc1cccc(-n2ccnc2SCC(=O)Nc2ccc3c(c2)OCCO3)c1`, the inhibition is reported as 3.89% (inactive). With `Cc1ccc(-c2csc3ncnc(SCC(=O)O)c23)cc1` the inhibition was -4.79% (inactive). For `CCCOC(=O)c1ccc(Cl)c(NC(=O)c2cccnc2)c1`, the inhibition was 8.87% (inactive). `O=C(Nc1cccs1)Nc1ccc(Br)cc1F` was tested, and the inhibition was 5.12% (inactive). `Cc1ccccc1NS(=O)(=O)c1cc(C(=O)N2CCCC2)ccc1C` was tested, and the inhibition was 4.97% (inactive). For `CCC1CCCCN1C(=O)CCc1nnc(C2CCCCC2)o1` (stereo unspecified), the inhibition was 0.86% (inactive). In the case of `CC1=Nn2c(nc(-c3ccccc3)c2-c2ccccc2)N(CC(N)=O)C(=O)C1`, the inhibition is reported as -0.64% (inactive). With `CCOC(=O)c1c(C)c2c(n1C)CCC/C2=N\O` the inhibition was 5.95% (inactive). With `COc1ccc(NC(=O)Nc2ccc(OCC(=O)N3CCOCC3)cc2)cc1OC` the inhibition was 0.44% (inactive). In the case of `COc1cc2c(cc1OC)C(c1cccs1)NCC2` (stereo unspecified), the inhibition is reported as 0.84% (inactive). In the case of `Cc1cc(C)c2[nH]c(=O)c(=O)[nH]c2c1`, the inhibition is reported as 4.16% (inactive). `O=C(O)c1cc(-c2ccc(/C=C3\NC(=O)N(c4ccccc4)C3=O)o2)ccc1Cl` was tested, and the inhibition was 18.7% (inactive). For `COc1cc([N+](=O)[O-])ccc1NC(=O)CCCOc1ccc(C)cc1`, the inhibition was 17.4% (inactive). `CC12COC3(C(=O)NCCc4ccccc4)CC1CCC32C` (stereo unspecified) was tested, and the inhibition was 3.11% (inactive). `COc1cc([N+](=O)[O-])ccc1-c1ccc(/C=N/NC(N)=O)o1` was tested, and the inhibition was 0.13% (inactive). `CC(C)(CC(=O)O)Cc1nc(-c2ccc(Cl)cc2)no1` was tested, and the inhibition was -3.52% (inactive). For `CCOC(=O)N1CCN(C(=O)COc2cc(=O)n(CC)c3ccccc23)CC1`, the inhibition was 3.47% (inactive). For `Cc1cccn2c(=O)c3cc(C(=O)NCc4ccco4)c(=N)n(C(C)C)c3nc12`, the inhibition was 18.3% (inactive). In the case of `O=c1c(-c2nc3ccccc3s2)cccn1Cc1ccc(Cl)cc1`, the inhibition is reported as 2.06% (inactive). `Nc1ccc2nc(-c3ccccc3)[nH]c2c1` was tested, and the inhibition was 1.94% (inactive). With `Cc1ccc(CN(Cc2cc3cc4c(cc3[nH]c2=O)OCCO4)Cc2nnnn2Cc2ccco2)cc1` the inhibition was 22.7% (inactive). For `Cc1occc1C(=O)N/N=C/c1ccccn1`, the inhibition was 3.01% (inactive). With `COC(=O)N/N=C(\C)c1ccc(-n2ccnc2)cc1` the inhibition was -0.5% (inactive). In the case of `Cc1cccc(C)c1NC(=O)CN1C(=O)S/C(=C\c2cccn2-c2cccc(C(=O)O)c2)C1=O`, the inhibition is reported as 8.9% (inactive). With `COc1ccc(Nc2cc(Cl)nc(N)n2)cc1` the inhibition was 4.08% (inactive). With `Cc1c(C(c2ccccc2O)c2c(C)n(C)n(-c3ccccc3)c2=O)c(=O)n(-c2ccccc2)n1C` the inhibition was -0.33% (inactive). In the case of `CCCC(c1nnnn1CC1CCCO1)N1CCN(c2ccccc2)CC1` (stereo unspecified), the inhibition is reported as 7.5% (inactive). For `CCSc1nc(-c2ccccc2)c(C#N)c(=O)[nH]1`, the inhibition was -8.26% (inactive). In the case of `O=C(Nc1ccc2snnc2c1)N1CCSCC1`, the inhibition is reported as 6.62% (inactive). With `CCOP(=O)(OCC)c1nc(-c2cccc3ccccc23)oc1N1CCCCC1` the inhibition was 15.6% (inactive). With `CN1CCN(C(=O)CCNC(=O)Cn2ccc3ccccc3c2=O)CC1` the inhibition was 2.23% (inactive). `O=S(=O)(c1ccc(Cl)cc1)N(CCCN1CCOCC1)Cc1cccs1` was tested, and the inhibition was 2.6% (inactive). In the case of `O=c1cc2oc3cc(O)c(O)cc3c(-c3ccccc3O)c-2cc1O`, the inhibition is reported as 13.8% (inactive). With `O=C(CSc1nnc(SCc2ccccc2)s1)N/N=C/c1ccc(Cl)cc1Cl` the inhibition was 5.23% (inactive). `CCN1CCc2c(OCC(=O)N3CCCCC3)cccc2C1=O` was tested, and the inhibition was 1.05% (inactive). `C/C(=N\NC(=O)COc1ccc(C(C)(C)C)cc1)c1ccc(OC(F)F)cc1` was tested, and the inhibition was 6.66% (inactive). In the case of `COc1ccc(CCNC(=O)c2cc(-c3ccc(C)c(C)c3O)n[nH]2)cc1OC`, the inhibition is reported as 0.7% (inactive). With `N#CC1=C(N)C2=CCCC[C@H]2[C@H](c2ccccc2)C1(C#N)C#N` the inhibition was 0.19% (inactive). With `Cc1nnc2sc(-c3ccccn3)nn12` the inhibition was -1.47% (inactive). For `O=C(O)C1C2C=CC(C2)C1C(=O)NCc1cccnc1` (stereo unspecified), the inhibition was 2.34% (inactive). With `CCOc1cc(C2C3=C(CC(C)(C)CC3=O)OC3=C2C(=O)CC(C)(C)C3)cc([N+](=O)[O-])c1O` the inhibition was 14.2% (inactive). In the case of `COc1ccccc1C(=O)Nn1c(-c2cccs2)nc2ccccc2c1=O`, the inhibition is reported as 10.4% (inactive). In the case of `Cc1cc(C(=O)N/N=C/c2cc(Cl)cc([N+](=O)[O-])c2O)c2ccccc2n1`, the inhibition is reported as 30.4% (inactive). In the case of `CCOc1ccc(NS(=O)(=O)c2ccc3[nH]c(=O)c(=O)[nH]c3c2)cc1`, the inhibition is reported as 10.4% (inactive). With `Cc1cc(C)c(/C=C(\C#N)S(=O)(=O)c2ccccc2)[nH]1` the inhibition was -6.03% (inactive). In the case of `Clc1ccc(CN2C3=NCCN3c3ccccc32)cc1`, the inhibition is reported as 7.94% (inactive). With `Oc1ccc(C2=Nn3c(nnc3-c3ccco3)SC2)cc1O` the inhibition was 29.3% (active). With `O=C(COc1ccccc1/C=C1/NC(=O)NC1=O)Nc1ccccc1` the inhibition was 16.8% (inactive). For `CSc1nc(N(CCO)CCO)c2sc3nc(-c4ccco4)c4c(c3c2n1)CCC4`, the inhibition was 27.5% (active). For `OC1CCN(c2ncnc3c2nnn3Cc2c(F)cccc2Cl)CC1`, the inhibition was -1.3% (inactive). `CNc1oc(/C=C/c2ccccc2)nc1C#N` was tested, and the inhibition was 3.76% (inactive). `COc1ccc(C(=O)ON=C2CCN(c3ccc([N+](=O)[O-])cc3)CC2)cc1` was tested, and the inhibition was 4.56% (inactive). `Cc1c(C(c2ccc(O)cc2)c2c(C)n(C)n(-c3ccccc3)c2=O)c(=O)n(-c2ccccc2)n1C` was tested, and the inhibition was -4.97% (inactive). For `Oc1ccc(N=Nc2n[nH]c(-c3ccc(Br)cc3)n2)cc1`, the inhibition was 14.1% (inactive). `CCCC(=O)OCC(=O)Nc1ccc2c(c1)OCO2` was tested, and the inhibition was -0.89% (inactive). For `CCOc1ccc(Br)cc1S(=O)(=O)Nc1ccc(NC(=O)c2ccccc2C)cc1`, the inhibition was 7.33% (inactive). In the case of `COc1ccc(/C=N/NC(=O)c2sc(C)nc2C)cc1`, the inhibition is reported as 9.79% (inactive). `CSc1cccc(NC(=S)N2CCC(N(C)C3CCCCCC3)CC2)c1` was tested, and the inhibition was 5.52% (inactive). With `Cc1cc(C(=O)OCn2nnc3ccccc3c2=O)c(C)n1-c1ccccc1` the inhibition was 0.48% (inactive). For `COC(=O)CN1C(=O)C2(C(C#N)=C(N)Oc3cc(C)oc(=O)c32)c2ccccc21` (stereo unspecified), the inhibition was 1.21% (inactive). In the case of `CC(=O)Nc1ccc(NS(=O)(=O)c2cc([N+](=O)[O-])ccc2C)cc1`, the inhibition is reported as 2.22% (inactive). `Cc1nnc(SCC(=O)NCCN2C(=O)CSC2=O)s1` was tested, and the inhibition was 2.17% (inactive). With `Cc1ccc(OCC(=O)Nc2ccccc2-c2ccccc2NC(=O)COc2ccc(C)cc2)cc1` the inhibition was 3.53% (inactive). For `O=S(=O)(Nc1nc2ccc(S(=O)(=O)N3CCCCC3)cc2s1)c1ccccc1`, the inhibition was 23.2% (inactive). In the case of `CCOC(=O)N1CCN(C(=O)CN2C(=O)COc3ccc(C(C)(C)C)cc32)CC1`, the inhibition is reported as 2.47% (inactive). In the case of `COC(=O)c1c(NC(NC(=O)c2ccccc2)(C(F)(F)F)C(F)(F)F)sc2c1CCN(C)C2`, the inhibition is reported as 2.95% (inactive). For `CC(=O)N1N=C(c2ccc(C)cc2)CC1c1ccco1` (stereo unspecified), the inhibition was 6.1% (inactive). `Cc1ccc(NC(=O)C2=C(O)c3sccc3N(C)S2(=O)=O)cc1` was tested, and the inhibition was 8.43% (inactive). With `CCc1nnc(NS(=O)(=O)c2ccc(NC(=S)NC(=O)/C=C/c3ccc(OC)cc3)cc2)s1` the inhibition was 2.25% (inactive). In the case of `CCCn1nnc(NC(=S)NC(=O)C(C)(C)C)n1`, the inhibition is reported as 7.37% (inactive). `COc1ccc(CCNC(=O)[C@@H](NC(N)=O)C(C)C)cc1` was tested, and the inhibition was 1.11% (inactive). With `O=C1CC(SC(=Nc2ccccc2)Nc2ccccc2)C(=O)N1c1ccc(Cl)c(Cl)c1` (stereo unspecified) the inhibition was -2.66% (inactive). `Cc1ccc(C2=NN(C(=O)CCCC(=O)O)C(c3ccco3)C2)cc1` (stereo unspecified) was tested, and the inhibition was 7.5% (inactive). `COc1ccc([N+](=O)[O-])cc1N(CC(O)CN1CCCC1)S(=O)(=O)c1ccc(C)cc1` (stereo unspecified) was tested, and the inhibition was 2.31% (inactive). With `COc1ccc(C2/C(=C(/O)c3ccccc3)C(=O)C(=O)N2CCO)cc1` (stereo unspecified) the inhibition was 2.56% (inactive). With `COCCn1c(SCC(=O)NC(=O)NCc2ccccc2)nc2ccccc21` the inhibition was -0.93% (inactive). `CCCOc1ccc(Cc2nc(N)nc(N)n2)cc1` was tested, and the inhibition was -6.23% (inactive). `CCCCC(CC)CNC(=O)C1CCCN(S(=O)(=O)c2cnc[nH]2)C1` (stereo unspecified) was tested, and the inhibition was 24.2% (active).
